Hit rate of the full screen: of about 220,000 compounds, about 2,000 (0.91%) were called active. Not shown: some 2% with an inconclusive outcome. A selection follows. Potency and affinity values are given separately. Values without a mark were called inactive. Rule as the data show it: inconclusive = inhibition above about 80% without an active follow-up result; inactive = below that; test concentration not stated here.

A short description of this assay: M. tuberculosis H37Rv growth inhibitors, H37Rv strain (AID 1626).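 Also: bacteria incubated seven days before Alamar blue readout; 0% = bacteria only wells and 100% = bacteria with antibiotic wells.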 The note with it: active compounds read high, concentration not given here.
On to `CCCC(=O)Nc1ccc(NC(=O)c2ccccc2Cl)nc1`, for which the inhibition is 7.45%. On to `O=C(N/N=C/C=C\c1ccc([N+](=O)[O-])cc1)c1cccnc1`, for which the inhibition is -15.7%. The value for `O=C1/C(=C/c2ccncc2)Oc2cc(OS(=O)(=O)c3ccccc3)ccc21` was 21.6%; that for `Cc1ccc(S(=O)(=O)Oc2ccc3c(c2)O/C(=C\c2cccnc2)C3=O)cc1` was -0.74%; that for `CS(=O)(=O)Oc1ccc2c(c1)O/C(=C\c1cccnc1)C2=O` was -6.08%. Then `O=C1/C(=C/c2cccnc2)Oc2cc(OS(=O)(=O)c3ccc(Cl)cc3)ccc21`, with 13.6%. The value for `Cc1ccc2[nH]cc(C(=O)CN3CCOCC3)c2c1` was -4.26%.

Regarding `COc1ccc(C2C3=C(CCCC3=O)Nc3n[nH]c(C)c32)cc1OC` (centres undefined), the inhibition was -5.11%. As for `CCOC(=O)CSc1nnc(CNc2cccc(Cl)c2)n1-c1ccccc1`, the inhibition is 5.48%. Then `N#Cc1nc(-c2ccc(OCc3ccc(Cl)cc3)cc2)oc1NCCCn1ccnc1`, with -1.04%. As for `N#Cc1nc(-c2ccc(OCc3ccccc3)cc2)oc1NCCCn1ccnc1`, the inhibition was 4.85%. The value for `Cc1cccc(C)c1Nc1nnc(SCc2cn3cccc(C)c3n2)s1` was -7.42%; that for `COc1ccc(-c2cc(=Nc3ccc(C)cc3)c3ccccc3o2)cc1` was 12.8%; that for `COc1ccc(-c2cc(=Nc3ccccc3)c3cc(C)ccc3o2)cc1` was 17.7%. Turning to `O=C(CNC(=O)c1ccco1)Nc1ccc(S(=O)(=O)N2CCCC2)cc1`, the inhibition is -5.82%. Then `CN(C)CCCN(C(=O)CCc1ccccc1)c1nc2ccc(F)cc2s1`, with 7.03%. Regarding `Cc1ccc2nc(N(CCCN(C)C)C(=O)CCc3ccccc3)sc2c1`, the inhibition is 9.45%. Then `O=C1NC(c2ccccc2)=NC1(NS(=O)(=O)c1ccc(Cl)cc1)C(F)(F)F` (centres undefined), with 7.08%; and `O=C(c1cccs1)c1coc2ccc(O)cc12`, with 51%; and `O=C(c1coc2ccc(O)c(CN3CCOCC3)c12)C1CC1`, with 4.13%. With `O=C(c1ccc(Cl)cc1)c1coc2ccc(O)cc12`, the inhibition is -6.06%. The value for `COc1ccc(OC)c(C(=O)c2coc3ccc(O)cc23)c1` was -1.33%; that for `CN1CC(=O)N(CC(=O)Nc2ccc(F)cc2)c2ccccc2C1=O` was -5.02%; that for `COc1ccc(C(=O)Nn2c(CCC(=O)O)ccc2-c2ccc(C)cc2)cc1OC` was -3.08%.

As to `Cc1cccc(N2CCN(C(=O)N3CCOCC3)CC2)c1C`, the inhibition is -3.5%.

On to `Cc1nn(C)c(C(=O)NNC(=S)NC2CCCCC2)c1Br`, for which the inhibition was 10.2%. The value for `Cc1ccc(NC(=O)COC(=O)CCNS(=O)(=O)c2ccc(C)c(C)c2)cc1` was -0.05%; that for `CCCOc1cc(N(CC)CC)ccc1/C=C(/C#N)c1nc2ccc(C)cc2[nH]1` was 61.6%; that for `CCN(CC)c1ccc(/C=C(/C#N)c2nc3ccc(C)cc3[nH]2)c(OC(C)C)c1` was 16.2%. The value for `FC(F)(F)c1ccc(CN2C[C@@H]3C(c4ccccc4)C4(c5cccnc5)CC3(C4)[C@H]2c2ccccc2)cc1` (some centres undefined) was 20.3%. Then `COc1ccccc1S(=O)(=O)CC(O)COc1ccc(C#N)cc1` (centres undefined), with -1.05%; and `Cc1nccn1CC(=O)N/N=C/c1c[nH]c2ccccc12`, with 3.79%. As to `O=C(CCN1c2ccccc2Sc2ccccc21)Oc1ccccc1`, the inhibition was 22.8%.

Take `COC(=O)c1ccc(OC(=O)CCN2c3ccccc3Sc3ccccc32)cc1`: the inhibition is 1.13%.

For `CSCCC(NC(=O)c1ccccc1)c1nc(-c2ccccc2)no1` (centres undefined), the inhibition was 2.56%.

Consider `CCOc1cc(Br)ccc1S(=O)(=O)N1CCC(C(N)=O)CC1`, for which the inhibition was -1.13%. The value for `CCOC(=O)c1ccc(N=Nc2c(C)c(C#N)c(O)[nH]c2=O)cc1` was 86.6%; that for `Cc1cccc(N=Nc2c(C)c(C#N)c(O)[nH]c2=O)c1` was -1.05%. As to `Cc1ccc(C)c2[nH]c(=O)c(CN(CC3CCCO3)C(=S)NCc3ccco3)cc12` (centres undefined), the inhibition was 1.36%. As for `c1ccc(COc2ccc(CNn3cnnc3)cc2)cc1`, the inhibition is -2.39%.

For the molecule `COc1cccc(-c2nc(Oc3cccc(C)c3C)c3ccccc3n2)c1O`, the inhibition is -7.68%.

As to `Cc1nc(SCC(=O)NCc2ccccc2)c2oc3ccccc3c2n1`, the inhibition was -1.12%.

As to `CCOC(=O)N1C2=NC(C(=O)OC)=C(C(=O)OC)[C@@H]3N(Cc4ccccc4)c4ccccc4[C@]23C[C@H]1C(=O)OC`, the inhibition was -6.13%.

On to `Cc1ccc(C(=O)c2cn(-c3ccc(F)c(Cl)c3)nn2)cc1`, for which the inhibition was 0.59%.

On to `CN1CCN(c2ccc(C(=O)c3ccc(F)cc3)cc2)CC1`, for which the inhibition is 1.19%. As to `O=C(c1cn(-c2ccc(Cl)c(Cl)c2)nn1)C1CC1`, the inhibition was 12.8%. The value for `Cc1ccc(-n2cnnn2)cc1Cl` was -4.47%; that for `Cc1c(-n2c(O)c(C3=c4ccccc4=NC3=O)sc2=O)c(=O)n(-c2ccccc2)n1C` was 1.59%. Then `N/C(=N\OC(=O)c1cc(Cl)ccc1Cl)c1ccncc1`, with -3.7%; and `CS(=O)(=O)N(Cc1ccc(Cl)cc1)c1ccc(C(=O)N/N=C/c2cc3ccccc3nc2Cl)cc1`, with -6.17%.

As to `Cc1ccc(-n2nnnc2SCC(=O)Nc2sccc2C#N)cc1`, the inhibition is 0.42%. Then `O=C(CN1C(=O)CCC1=O)NCC12CC3CC(CC(C3)C1)C2`, with 0.8%; and `Cc1ccc(N/C=C(\C#N)c2ccc(OCCCF)cc2)cc1`, with 7.98%; and `Cc1nn(Cc2ccccc2Cl)c2sc(C(=O)NC(C)(C)C)cc12`, with 7.48%. The value for `Cc1nc2ccccn2c1C(=O)N/N=C/c1ccc2c(c1)OCO2` was 1.58%; that for `COc1ccc(NC(=O)c2c(Cl)nc3ccccn23)cc1` was -0.46%.

Take `O=C(NCc1ccc2c(c1)OCO2)c1cnc2ccccn2c1=O`: the inhibition was -8.83%. Then `CC(C)(C)c1ccc(C(=O)OCCNC(=O)c2c(Cl)nc3ccccn23)cc1`, with -10.6%; and `CCNC(=O)c1c(C)nc2ccccn12`, with -9.74%. The value for `CCC(CC)NC(=O)c1cc2c(C)nn(Cc3ccccc3Cl)c2s1` was -6.17%; that for `Cc1nc2ccccn2c1C(=O)NCc1cccnc1` was -10.5%; that for `COCCn1c(=O)[nH]c2cc(C(=O)NCC3CCCO3)ccc2c1=O` (centres undefined) was -10.7%. Then `COc1cc(C2NC(=O)NC(C)=C2C(C)=O)ccc1O` (centres undefined), with 5.67%; and `COC(=O)c1ccccc1NC(=O)NCc1cccnc1`, with 2.42%; and `CCCC(C)C(=O)Nc1ccc(Cl)cc1Cl` (centres undefined), with -6.12%. Turning to `Cc1ccc(NC(=O)CC(=O)NCCN2CCOCC2)cc1`, the inhibition was -6.87%. The value for `CC(=O)c1ccc(OC(C)C)c(CSC(=N)N)c1` was -9.08%; that for `COc1ccccc1NS(=O)(=O)c1cccc(NC(=S)NCCN2CCOCC2)c1` was -2.29%.

Regarding `Cc1ccc2nc3c(c(Nc4ccc5c(c4)OCCO5)c2c1)CCC3`, the inhibition is 59.8%. Then `c1ccc2c(Nc3ccc4c(c3)OCCO4)c3c(nc2c1)CCC3`, with 21.9%. Then `N#Cc1c(SCC(N)=O)nsc1SCc1ccc(Cl)cc1`, with -0.48%; and `CSc1snc(SCC(N)=O)c1C#N`, with -4.47%. On to `C/C=C/C(=O)OCC(=O)Nc1cccc(Br)c1`, for which the inhibition was -3.94%. Then `COc1ccc(NC(=O)C(C)Sc2nnc3c4c(nc(-c5ccc(OC)cc5)n23)CC(C)(C)OC4)cc1` (centres undefined), with 4.37%; and `CC(C)CNC(=S)N1CCN(Cc2ccc3c(c2)OCO3)CC1`, with -8.68%. The value for `CCC(=O)Nc1ccc(NC(=O)c2cc3ccccc3o2)cc1` was 8.98%. The value for `CCC1C(=O)N=C(SCC(=O)Nc2ccc(C(=O)OC)cc2)NC1=O` (centres undefined) was 8.73%; that for `CCOC(=O)c1ccc(NC(=O)CNC(=O)c2ccccc2)cc1` was 0.26%; that for `COc1ccc(NC(=O)c2cc3ccccc3o2)cc1` was 8.56%.

Consider `Cc1ccc(NC(=O)c2cc3c(s2)CCCC3)cc1`, for which the inhibition is -5.85%. The value for `CCC1C(=O)N=C(SCC(=O)Nc2ccccc2)NC1=O` (centres undefined) was -8%; that for `CCOC(=O)c1ccc(NC(=O)Nc2ccc(F)cc2)cc1` was -14.9%; that for `COc1ccccc1NC(=O)c1ccc(NC(=O)c2cc3c(s2)CCC3)cc1` was 0.63%.

On to `COc1cccc(/C=N/NC(=O)CN(CCc2ccccc2)S(=O)(=O)c2ccc(NC(C)=O)cc2)c1`, for which the inhibition was 0.86%.

With `COc1ccc(/C=N/NC(=O)c2cccnc2)cc1CN1CCc2cc(OC)c(OC)cc2C1C` (centres undefined), the inhibition is 1.27%. The value for `Cc1cc(C)n2nc(C(=O)OCC(=O)c3cc(C)n(CC4CCCO4)c3C)nc2n1` (centres undefined) was -11.1%; that for `CC(=O)c1ccc(NC(=O)N2C3CCC2CC(O)(c2cccnc2)C3)cc1` (centres undefined) was -0.55%; that for `CCOC(=O)c1ccc(-c2ccc(/C=N/NC(=O)CN(c3ccccc3Cl)S(C)(=O)=O)o2)cc1` was 6.39%. The value for `NNC(=O)c1cnn(-c2ccccc2)c1-n1cccc1` was -3.69%; that for `Cc1ccc(NC(=O)C(=O)NCc2ccc(/C=C(/C#N)C(=O)NCc3cccnc3)o2)cc1C` was 0.05%. Then `CCOC(=O)N1CCN(C(=O)CSCC(=O)N=c2sc3ccccc3n2C)CC1`, with -1.11%; and `CCOC(=O)Cc1nc2ccccc2[nH]1`, with -10.4%.

Regarding `CCOC(=O)c1ccc(NCc2nc3ccccc3n2C)cc1`, the inhibition was 51.7%. The value for `CCOC(=O)c1ccc(NC(=O)c2cc(F)c(F)cc2Cl)cc1` was 2.44%; that for `CCOC(=O)c1ccc(NC(=O)Nc2ccc(Cl)cn2)cc1` was -5.47%. Then `CCOC(=O)c1ccc(NC(=O)COC)cc1`, with 79.3%; and `CC1CCC/C(=C\Nc2ccc(O)cc2)C1=O` (centres undefined), with -13%; and `CC1CCC/C(=C\Nc2ccc(C(=O)O)cc2)C1=O` (centres undefined), with -6.3%. The value for `CCCOC(=O)c1ccc(NC(=O)CC(C)(C)C)cc1` was -1.14%.

What is called inhibition is the relative decrease from the control value, in per cent.
